Assay results taken from PubChem BioAssay (Tox21).
Inconclusive results are not listed. Calls of active or inactive are those of the source. Unless noted, calls follow the shape of the full dose curve.

Legend:
[1] = Nuclear factor erythroid 2-related factor 2/antioxidant responsive element (Nrf2/ARE) small molecule agonists: qHTS cell viability counter screen in human keratinocytes (AID 1919968; active = well fitted curve in the direction sought with a large enough effect in the repeat runs; an effect the other way counts as inactive or inconclusive; also: nearly all actives have a fitted effect of over 55% in size)
Method in brief: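 CellTiter-Fluor fluorescence, read 1 h after reagent, gave viability in the same wells as the ARE-luciferase assay. KeratinoSens cells (1,500/well) had 23 h compound exposure at 37 C/5% CO2 following 5 h plating.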

[2] = Nuclear factor erythroid 2-related factor 2/antioxidant responsive element (Nrf2/ARE) small molecule agonists: luciferase reporter gene qHTS assay in human keratinocytes (AID 1919969); also: nearly all actives have a fitted effect of over 35% in size
[3] = molecular target: Gonadotropin-releasing hormone receptor (Homo sapiens) (UniProt P30968); assay: Human gonadotropin-releasing hormone receptor (GnRHR) small molecule agonists, calcium flux assay in GnRHR-HEK293 cells (AID 1920063); also: nearly all actives have a fitted effect of over 35% in size
Method in brief: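 Agonist mode: compounds at 15 concentrations, in triplicate, went onto calcium dye-loaded GnRHR-HEK293 cells. Intracellular calcium was then followed as 480/540 nm fluorescence at 1 s intervals over 3 min.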

[4] = molecular target: KiSS-1 receptor (Homo sapiens) (UniProt Q969F8); assay: Human kisspeptin (KISS1R) small molecule agonists, calcium flux assay in KISS1R-HEK293 cells (AID 1920064; active = well fitted curve in the direction sought with a large enough effect in the repeat runs; an effect the other way counts as inactive or inconclusive)
Method in brief: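 Agonist mode: intracellular calcium rise tracked at 1 s intervals over 3 min (480/540 nm) immediately after compound addition to dye-loaded KISS1R-HEK293 stable cells. Each compound tested at 15 concentrations in triplicate.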

[5] = G protein-coupled receptor (GPCR) small molecule agonists, calcium flux assay: HEK293 wild type cell line counter screen (AID 1920065)
Method in brief: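 Calcium flux counter screen: compound added in agonist mode at 15 concentrations in triplicate to dye-loaded parental HEK293 cells. Fluorescence (480/540) read kinetically for 3 min; ATP served as positive control.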

[6] = p53 small molecule agonists, cell-based qHTS assay with human liver microsomes (AID 1963577)
Method in brief: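 Cells carrying a p53-responsive bla reporter were rested 5 h (37 C, 5% CO2) before compound transfer. Human liver microsomes plus NADPH, 0.5 mg/mL final apiece, supplied metabolism during the 16 h 37 C exposure.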

[7] = p53 small molecule agonists, cell-based qHTS assay with rat liver microsomes (AID 1963578)
Method in brief: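 Fluorescence from a beta-lactamase reporter under a p53 response element was measured after cells had been incubated 16 h at 37 C with test compound and rat liver microsomes plus NADPH (0.5 mg/mL final each).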

[8] = p53 small molecule agonists, cell-based qHTS assay with human liver microsomes: qHTS cell viability counter screen (AID 1963579); also: nearly all actives have a fitted effect of over 45% in size
Method in brief: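 Seed p53RE-bla cells at 4,000 per well; incubate 5 h at 37 C; add compound, human liver microsomes and NADPH; incubate 16 h at 37 C; add CellTiter-Glo; after 30 min at room temperature, read luminescence.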

[9] = p53 small molecule agonists, cell-based qHTS assay with rat liver microsomes: qHTS cell viability counter screen (AID 1963580); also: nearly all actives have a fitted effect of over 45% in size
Method in brief: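 Luminescent ATP readout (CellTiter-Glo, 30 min at room temperature) reports viability of p53RE-bla HCT-116 cells after 16 h at 37 C with test compounds under metabolic activation by rat liver microsomes and NADPH at 0.5 mg/mL final each.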

[10] = p53 small molecule agonists, cell-based qHTS assay: qHTS cell viability counter screen (AID 1963581); also: nearly all actives have a fitted effect of over 45% in size
Method in brief: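 Counter screen read by CellTiter-Glo luminescence (ATP content, 30 min at room temperature), run in the same wells as the beta-lactamase reporter read. HCT-116 p53RE-bla cells saw compounds for 16 h at 37 C.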

[11] = p53 small molecule agonists, cell-based qHTS assay (AID 1963582; active = well fitted activation curve with a large enough effect in the signal ratio in the repeat runs, not every such curve was filed as active; the % refers to the signal ratio)
Method in brief: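 Read-out is beta-lactamase FRET fluorescence after 2 h at room temperature with LiveBLAzer B/G substrate. p53 response element-bla cells were treated 16 h at 37 C with compounds in DMSO, added 5 h after seeding.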

[12] = molecular target: 5-hydroxytryptamine receptor 2A (Homo sapiens) (UniProt P28223); assay: 5-hydroxytryptamine receptor 2A (HTR2A) small molecule antagonists, cell-based qHTS assay (AID 1963586); also: nearly all actives have a fitted effect of over 45% in size
Method in brief: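 CHO cells stably expressing human HTR2A were plated for 18 h at 37 C, then loaded with calcium dye for 1 h. Compounds were preincubated 5 min at room temperature before DOI (4 nM solution) was added. Kinetic fluorescence was read for 3 min.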

[13] = molecular target: 5-hydroxytryptamine receptor 2A (Homo sapiens) (UniProt P28223); assay: 5-hydroxytryptamine receptor 2A (HTR2A) small molecule agonists, cell-based qHTS assay (AID 1963587); also: nearly all actives have a fitted effect of over 30% in size
Method in brief: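 HTR2A-CHO cells, plated 18 h at 37 C/5% CO2, dye-loaded 1 h at 37 C; compounds in DMSO added by pin tool (agonist mode). Intracellular calcium flux read as kinetic fluorescence on FDSS over 2 min at 1 s intervals.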

[14] = molecular target: Muscarinic acetylcholine receptor M1 (Homo sapiens) (UniProt P11229); assay: Cholinergic receptor muscarinic 1 (CHRM1) small molecule antagonists, cell-based qHTS assay (AID 1963588); also: nearly all actives have a fitted effect of over 40% in size
Method in brief: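 Compounds were tested at 15 concentrations in three independent runs. Dye-loaded CHRM1-CHO cells were exposed 5 min at room temperature before stimulation by acetylcholine added at 50nM. Intracellular calcium was read kinetically on FDSS for 3 min.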

[15] = molecular target: Muscarinic acetylcholine receptor M1 (Homo sapiens) (UniProt P11229); assay: Cholinergic receptor muscarinic 1 (CHRM1) small molecule agonists, cell-based qHTS assay (AID 1963589); also: nearly all actives have a fitted effect of over 35% in size
Method in brief: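 Agonist-mode calcium-flux screen: compounds at 15 concentrations, three independent runs, were pin-transferred onto dye-loaded human CHRM1-CHO cells. Fluorescence was then recorded kinetically every second over minutes.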

[16] = cAMP Responsive Elements (CRE) small molecule agonists, cell-based qHTS assay (AID 1963590)
Method in brief: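 Agonist mode: compound added to CRE-bla HEK 293T cells (2,000/well, 18 h after plating) for 3 h at 37 C/5% CO2. Reporter activity detected via FRET beta-lactamase substrate, 2 h room-temperature loading.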

[17] = cAMP Responsive Elements (CRE) small molecule antagonists, cell-based qHTS assay (AID 1963591; active = well fitted inhibition curve with a large enough effect in the signal ratio in the repeat runs, not every such curve was filed as active; the % refers to the signal ratio)
Method in brief: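 Antagonist mode: compounds are added alongside the adenylyl cyclase activator NKH477 (0.25 uM final) to CRE-bla HEK293T cells for 3 h. LiveBLAzer FRET substrate, 2 h at room temperature, reports bla expression.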

[18] = molecular target: Beta-2 adrenergic receptor (Homo sapiens) (UniProt P07550); assay: Adrenergic beta2 receptor (ADRB2) small molecule antagonists, cell-based qHTS assay (AID 1963592); also: series mostly up to about 92 µM; nearly all actives have a fitted effect of over 50% in size
Method in brief: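 Assay format: CHO-ADRB2 cells, 18-20hr seeding at 37C/5% CO2, then compound plus 1nM isoproterenol agonist mix for 0.5hr RT. Homogeneous time-resolved fluorescence cAMP detection after 1hr, expressed as 665/615 nm ratio.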

[19] = molecular target: Beta-2 adrenergic receptor (Homo sapiens) (UniProt P07550); assay: Adrenergic beta2 receptor (ADRB2) small molecule agonists, cell-based qHTS assay (AID 1963593);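 also: CHO cells stably overexpressing human ADRB2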
Method in brief: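 CHO cells stably over-expressing ADRB2 were plated overnight at 37C, then dosed with compounds plus a stimulation mix containing 100uM IBMX and 25uM Ro-20-1724 for 0.5hr at room temperature. cAMP was measured by HTRF competition, 1hr.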

[20] = molecular target: D(2) dopamine receptor (Homo sapiens) (UniProt P14416); assay: Dopamine D2 receptor (DRD2) small molecule agonists, cell-based qHTS assay (AID 1963594); also: nearly all actives have a fitted effect of over 35% in size
Method in brief: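 HEK293 cells stably expressing DRD2 were cultured 24 h at 37 C, then given Ro20-1724 (0.1 mM final) and compounds for 10 min at room temperature. NKH477 (200nM) was then added for 30 min. cAMP was read by HTRF.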
% is scaled to controls: 0 for no effect and ±100 for the full control effect.

Chain of Muscarinic acetylcholine receptor M1 (Homo sapiens) (P11229 whole entry, looked up): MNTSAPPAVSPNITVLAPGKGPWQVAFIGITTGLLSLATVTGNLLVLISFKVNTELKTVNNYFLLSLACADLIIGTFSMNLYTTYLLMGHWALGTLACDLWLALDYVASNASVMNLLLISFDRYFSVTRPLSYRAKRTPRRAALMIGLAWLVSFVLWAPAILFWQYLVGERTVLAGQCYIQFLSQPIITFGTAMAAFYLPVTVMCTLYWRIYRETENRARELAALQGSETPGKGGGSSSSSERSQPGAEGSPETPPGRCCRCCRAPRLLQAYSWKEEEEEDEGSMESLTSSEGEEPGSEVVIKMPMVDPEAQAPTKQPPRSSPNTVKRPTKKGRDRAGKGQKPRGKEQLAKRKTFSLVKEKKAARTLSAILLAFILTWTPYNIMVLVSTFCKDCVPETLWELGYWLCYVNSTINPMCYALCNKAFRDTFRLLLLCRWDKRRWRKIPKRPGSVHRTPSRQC
Chain of 5-hydroxytryptamine receptor 2A (Homo sapiens) (P28223 whole entry, looked up): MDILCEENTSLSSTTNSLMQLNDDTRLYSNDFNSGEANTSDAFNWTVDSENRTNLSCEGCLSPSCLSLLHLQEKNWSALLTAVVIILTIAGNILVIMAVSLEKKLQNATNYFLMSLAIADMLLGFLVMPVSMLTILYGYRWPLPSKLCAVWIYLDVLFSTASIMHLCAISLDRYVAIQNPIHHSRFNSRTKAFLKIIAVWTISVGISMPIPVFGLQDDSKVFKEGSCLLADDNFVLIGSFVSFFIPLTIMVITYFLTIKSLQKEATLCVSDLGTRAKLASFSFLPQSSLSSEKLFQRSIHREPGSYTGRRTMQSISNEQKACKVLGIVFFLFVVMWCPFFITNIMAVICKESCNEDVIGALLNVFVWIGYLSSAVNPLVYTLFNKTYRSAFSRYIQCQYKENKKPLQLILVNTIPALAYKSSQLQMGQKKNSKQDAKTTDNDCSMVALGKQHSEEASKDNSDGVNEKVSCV
Chain of Beta-2 adrenergic receptor (Homo sapiens) (P07550 whole entry, looked up): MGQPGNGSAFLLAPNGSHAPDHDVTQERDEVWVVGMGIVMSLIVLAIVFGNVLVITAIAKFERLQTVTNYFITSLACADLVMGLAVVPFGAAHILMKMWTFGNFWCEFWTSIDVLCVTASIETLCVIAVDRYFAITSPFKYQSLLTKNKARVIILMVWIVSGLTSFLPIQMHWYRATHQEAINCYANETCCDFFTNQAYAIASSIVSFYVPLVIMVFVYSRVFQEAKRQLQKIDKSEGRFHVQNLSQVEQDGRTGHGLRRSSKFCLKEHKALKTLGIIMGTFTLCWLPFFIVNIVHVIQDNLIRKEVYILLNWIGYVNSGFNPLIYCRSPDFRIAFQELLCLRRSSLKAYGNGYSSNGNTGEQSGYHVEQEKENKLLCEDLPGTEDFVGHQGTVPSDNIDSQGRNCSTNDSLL
Chain of D(2) dopamine receptor (Homo sapiens) (P14416 whole entry, looked up): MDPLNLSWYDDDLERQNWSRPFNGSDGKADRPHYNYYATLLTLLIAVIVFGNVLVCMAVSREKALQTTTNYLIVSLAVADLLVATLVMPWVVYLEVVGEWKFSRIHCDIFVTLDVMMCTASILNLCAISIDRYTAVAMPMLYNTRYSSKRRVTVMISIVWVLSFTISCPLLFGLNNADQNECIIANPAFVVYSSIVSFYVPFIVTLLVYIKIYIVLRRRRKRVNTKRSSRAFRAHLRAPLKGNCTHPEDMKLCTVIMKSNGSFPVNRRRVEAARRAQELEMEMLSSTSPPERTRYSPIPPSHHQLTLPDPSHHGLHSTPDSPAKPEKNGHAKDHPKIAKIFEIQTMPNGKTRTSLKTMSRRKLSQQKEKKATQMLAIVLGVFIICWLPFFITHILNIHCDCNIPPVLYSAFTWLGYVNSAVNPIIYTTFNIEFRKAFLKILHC
Chain of KiSS-1 receptor (Homo sapiens) (Q969F8 whole entry, looked up): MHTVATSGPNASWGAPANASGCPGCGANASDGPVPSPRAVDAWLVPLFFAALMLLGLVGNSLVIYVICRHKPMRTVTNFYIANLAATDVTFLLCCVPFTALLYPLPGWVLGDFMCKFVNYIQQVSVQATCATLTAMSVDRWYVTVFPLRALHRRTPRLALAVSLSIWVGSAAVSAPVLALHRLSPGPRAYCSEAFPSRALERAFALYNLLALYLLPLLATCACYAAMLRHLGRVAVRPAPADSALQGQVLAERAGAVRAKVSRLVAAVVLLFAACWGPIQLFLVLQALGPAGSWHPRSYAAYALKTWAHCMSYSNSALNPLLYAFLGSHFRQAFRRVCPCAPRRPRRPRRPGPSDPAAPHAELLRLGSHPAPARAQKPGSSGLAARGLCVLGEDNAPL
Chain of Gonadotropin-releasing hormone receptor (Homo sapiens) (P30968 whole entry, looked up): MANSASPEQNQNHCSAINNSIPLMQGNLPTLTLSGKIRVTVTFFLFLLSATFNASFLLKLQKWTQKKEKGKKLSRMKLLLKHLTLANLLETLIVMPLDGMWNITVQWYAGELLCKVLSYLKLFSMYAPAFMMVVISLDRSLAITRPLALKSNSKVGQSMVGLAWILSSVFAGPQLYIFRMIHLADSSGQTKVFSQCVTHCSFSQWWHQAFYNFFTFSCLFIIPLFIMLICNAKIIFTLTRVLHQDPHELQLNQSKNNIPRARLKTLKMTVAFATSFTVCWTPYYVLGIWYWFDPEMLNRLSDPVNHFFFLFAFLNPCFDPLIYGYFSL

CC(=O)c1cc(C)oc1C
inactive: Potency [1] | Potency [2] | Potency [3] | Potency [4] | Potency [5] | Potency [6] | Potency [7] | Potency [8] | Potency [9] | Potency [10] | Potency [11] | Potency [12] | Potency [13] | Potency [14] | Potency [15] | Potency [16] | Potency [17] | Potency [18] | Potency [19] | Potency [20]

CC(=O)N[C@@H](Cc1ccc(O)cc1)C(=O)O
inactive: Potency [1] | Potency [2] | Potency [3] | Potency [4] | Potency [5] | Potency [6] | Potency [7] | Potency [8] | Potency [9] | Potency [10] | Potency [11] | Potency [12] | Potency [13] | Potency [14] | Potency [15] | Potency [16] | Potency [17] | Potency [18] | Potency [19] | Potency [20]

CCO[Si](C)(OCC)OCC
inactive: Potency [1] | Potency [2] | Potency [3] | Potency [4] | Potency [5] | Potency [6] | Potency [7] | Potency [8] | Potency [9] | Potency [10] | Potency [11] | Potency [12] | Potency [13] | Potency [14] | Potency [15] | Potency [16] | Potency [17] | Potency [18] | Potency [19] | Potency [20]

C[C@@H]1NC(=O)[C@@H](N)CNC(=O)[C@H](C2CCNC(N)=N2)NC(=O)/C(=C/NC(N)=O)NC(=O)[C@H](CNC(=O)C[C@@H](N)CCCN)NC1=O (stereo not given in full)
inactive: activity change, negative = cytotoxicity [1] -0.202% [at 0.349 µM] | activity, positive = activation [2] -0.551% [at 0.349 µM] | activity change [3] -0.0026% [at 0.217 µM, active compounds read high] | activation [4] 4.86% [at 0.29 µM] | activation [5] -0.973% [at 0.217 µM] | activation [6] -0.0566% [at 0.249 µM] | activation [7] 0.811% [at 0.249 µM] | activity change, negative = cytotoxicity [8] 0.952% [at 0.249 µM] | activity change, negative = cytotoxicity [9] -3.72% [at 0.249 µM] | activity change, negative = cytotoxicity [10] -17.8% [at 0.249 µM] | activation [11] 5.76% [at 0.249 µM] | activity, negative = inhibition [12] 39.2% [at 0.233 µM] | activation [13] -0.558% [at 0.292 µM] | activity, negative = inhibition [14] -3.02% [at 0.232 µM] | activation [15] -0.0449% [at 0.29 µM] | activation [16] -0.384% [at 0.349 µM] | activity change, negative = inhibition [17] 0.0328% [at 0.349 µM] | activity change, negative = inhibition [18] 6.03% [at 0.349 µM] | activation [19] -2.39% [at 0.349 µM] | activation [20] -0.993% [at 0.349 µM]

CC(=O)CC(C)(C)C1CCCCC1
inactive: Potency [1] | Potency [2] | Potency [3] | Potency [4] | Potency [5] | Potency [6] | Potency [7] | Potency [8] | Potency [9] | Potency [10] | Potency [11] | Potency [12] | Potency [13] | Potency [14] | Potency [15] | Potency [16] | Potency [17] | Potency [18] | Potency [19] | Potency [20]

O=C1CC2CC1C1CCCC21 (stereo not given)
inactive: Potency [1] | Potency [2] | Potency [3] | Potency [4] | Potency [5] | Potency [6] | Potency [7] | Potency [8] | Potency [9] | Potency [10] | Potency [11] | Potency [12] | Potency [13] | Potency [14] | Potency [15] | Potency [16] | Potency [17] | Potency [18] | Potency [19] | Potency [20]

CCCCOC(=O)C(C)OC(=O)CCC (stereo not given)
inactive: Potency [1] | Potency [2] | Potency [3] | Potency [4] | Potency [5] | Potency [6] | Potency [7] | Potency [8] | Potency [9] | Potency [10] | Potency [11] | Potency [12] | Potency [13] | Potency [14] | Potency [15] | Potency [16] | Potency [17] | Potency [18] | Potency [19] | Potency [20]
